High-throughput results from PubChem BioAssay.
FMDV Renilla: FMDV antiviral activity by Renilla signal; Potency, µM (titrated, usually from 57.5 µM), without a hit: at the top dose activity change, negative = inhibition, most hits filed as inhibitors; 120,000 compounds, 0.32% hits; AID 1745857; FMDV replicon cells, Renilla luciferase signal; further: nearly all actives have a fitted effect of over 55% in size
FMDV FLuc: shows antiviral activity against foot and mouth disease virus; FMDV antiviral cell assay, firefly luciferase signal; Potency, µM (series often up to 57.5 µM), without a hit: at the highest dose activity change, negative = inhibition, actives largely listed as inhibitors; 120,000 compounds, 0.23% hits; AID 1745856; further: nearly all actives have a fitted effect of over 60% in size
* = called active by the depositor; ? = inconclusive; [ ] = remark or other dose. This is a sample that favours compounds with a hit; in the whole collection about 0.51% have one here. The call rests on the fitted dose curve. On the % scale 0 is the no-effect control and ±100 the full control effect; potency means the concentration at half of the fitted maximal effect.

SMILES | FMDV Renilla | FMDV FLuc
CC(C)CNC(=O)c1cc2cc(N(C)S(C)(=O)=O)ccc2s1 | ? | 44%
CC(NC(=O)CSc1nnc(-c2ccncc2)n1-c1ccc(F)cc1)c1ccc2c(c1)OCO2 (stereo unspecified) | -26% | -15%
CC(=O)c1cn(CCOc2cccc3ccccc23)c2ccccc12 | 13µM* | ?
CCOc1ccc(Br)cc1C1C(C#N)=C(N)Oc2cc3c(cc21)OCO3 (stereo unspecified) | 20% | -30%
CC(C)Cc1nc(C#N)c(NCc2ccc(F)cc2)o1 | 14% | 0%
CC1=C(C(=O)Nc2ccc(C(=O)NCCC(C)C)c(Cl)c2)SCCO1 | 16% | 0%
COc1ccc(C(=O)Nc2nc(-c3nnn(-c4ccc(F)cc4F)c3C)ns2)cc1 | 15% | 43%
CC(NC(=O)CCSc1ccc(Cl)cc1)c1ccccc1 (stereo unspecified) | 18% | 51%
Cc1nccc(CNC(=O)c2ccc3ncsc3c2)n1 | 2% | 2%
COc1ccc(NC(=O)C(C)Oc2cc(C)cc(C)c2)c2cccnc12 (stereo unspecified) | 28µM* | ?
COc1cc(OC)cc(-c2cc3nc(C)c(CCC(=O)Nc4ccccc4OC)c(C)n3n2)c1 | -12% | 3.2µM*
CCN(CC)C(=S)SC(C(=O)c1ccccc1)c1ccccc1 (stereo unspecified) | 12% | 9%
CCCCOC(=O)c1cccc(NC(=O)c2cc3ccccc3o2)c1 | -13% | 8.9µM*
CC(Cc1ccco1)NS(=O)(=O)N1CCCCC1 (stereo unspecified) | 20% | -4%
Cc1cc2ccccc2n1-c1ccc(C(=O)N2CCC(C(=O)NCc3ccccc3Cl)CC2)s1 | 4% | 24%
O=C(CCCc1c[nH]c2ccccc12)Nc1cccc2cnccc12 | 11µM* | ?
CCOc1ccc(C(=O)Nc2ccc3oc(-c4ccncc4)nc3c2)cc1Br | 6.3µM* | ?
Cc1[nH]c2ccccc2c1C1c2ccccc2C(=O)N1CCC(C)C (stereo unspecified) | 1% | ?
CCCCn1nc(C(=O)Nc2cccc(Cl)c2)c2ccccc2c1=O | -3% | -2%
CCN1CCN(c2ncnc3c2cnn3-c2cc(Cl)ccc2C)CC1 | -12% | -11%
Cc1nc2nncn2c(NCc2ccc(F)cc2)c1C | 8.9µM* | ?
Cc1[nH]c(SCC(=O)Nc2cccc(S(=O)(=O)N3CCCC3)c2)nc1Cc1ccccc1 | -16% | 14µM*
COc1cc(OC)c(NC(=O)CCc2c(C)nc3cc(-c4ccccc4OC)nn3c2C)cc1Cl | 4% | -19%
Cc1ncc(CN)c(N)n1 | 9% | 21%
COc1ccc(CNc2cc(-c3ccc(OC)cc3)nc3nncn23)cc1 | -21% | -17%
SMILES | FMDV Renilla | FMDV FLuc
CCN(CC)C(=S)Sc1ccc([N+](=O)[O-])cc1 | -5% | 2µM*
O=C(NCc1ccccc1)c1cccc2c1C(=O)N(C1CCCCC1)C2 | 3% | 5%
O=C(Nc1ccccc1F)C1C(c2ccccc2)C1(Cl)Cl (stereo unspecified) | 23% | 16%
COc1ccccc1CN1CCc2ccccc2C1 | -6% | 15%
Cc1cc(SCC(=O)NN2C(=O)NC3(CCCCC3)C2=O)nc2c(C)cccc12 | 3% | 4%
Cc1ccccc1CNC(=O)CSc1cccs1 | 28% | 0%
CCn1c2ccccc2c2cc(NC(=O)c3ccc[n+]([O-])c3)ccc21 | 16% | 0%
CC(=O)c1cccc(NS(=O)(=O)c2ccc(-c3cnc(C4CC4)o3)cc2)c1 | -21% | 8.9µM*
COC(=O)c1c(NC(=O)CSc2ncnc3ccccc23)sc2c1CCCC2 | -8% | 12%
CCOC(=O)c1ccc(NS(=O)(=O)c2cc(Br)cc3c2N(C(C)=O)C(C)C3)cc1 (stereo unspecified) | 121% | 20µM*
CSC(C)C(=O)Nc1sccc1C#N (stereo unspecified) | 3% | 12%
Cc1[nH]c2ccccc2c1C(=O)C(C)OC(=O)c1ccc2c(c1)NC(=O)CS2 (stereo unspecified) | ? | 35µM*
N#Cc1c(NC(=O)c2ccnn2C(F)F)sc2c1CCCCC2 | 5µM* | ?
O=C(Nc1ccncc1)c1ccc(SC(F)(F)F)cc1 | 20µM* | ?
CCC(=O)Nc1cccc(NC(=O)c2ccc(C)cc2)c1C | 5% | 42%
CCc1c(C)sc(NC(=O)Cc2c(Cl)cccc2Cl)c1C#N | -14% | -10%
O=C(NCc1ccncc1)NCC1(c2ccccc2)CC1 | -7% | 1%
Cc1nc(-c2ccc(CCNC(=O)c3nccnc3N)s2)cs1 | ? | 26%
CCCn1c(-n2nc(C)cc2C)nc2c1c(=O)n(CCc1ccccc1)c(=O)n2C | ? | -24%
CC(Nc1ccc(N2CCCC2=O)c(Cl)c1)c1nc(C(C)(C)C)no1 (stereo unspecified) | -6% | 1%
